ELG1 repair inh = inhibitors of ELG1-dependent DNA repair in HEK293T cells. HEK293T ELG1-luciferase reporter, luminescence, 16 h; DNA damage induced by 5-fluorouridine. Potency, µM (doses to about 46.1 µM), for the others: at the top dose activity change, negative = inhibition, most hits filed as inhibitors. 330,000 tested, 2.3% active; also: potency is read from the fitted curve at half-maximal effect; nearly all actives have a fitted effect of over 55% in size
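HEK293T cells expressing luciferase-tagged ELG1 (2,000/well) received 5-Fluorouridine plus compound or DMSO for 16 hr at 37 °C. Luciferase was read by ONE-Glo luminescence after 30 min at room temperature.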
HT1080 IDH1KD tx = HT-1080 IDH1 knockdown cell toxicity (counter line) | HT-1080 IDH1 knockdown viability, ATP luminescence, 48 h | Potency, µM (top dose mostly 46.1 µM), for inactives: top-dose activity, negative = toxicity, most hits filed as cytotoxic | 360,000 tested, 2% active;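 also: potency is read from the fitted curve at half-maximal effect; 0% = DMSO wells and -100% = cell-free medium wells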
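CellTiter-Glo luminescence after 48 h compound exposure at 37 degrees C of IDH1-knockdown HT-1080 cells in 5% FBS RPMI. %Activity scaled between DMSO wells and cell-free media wells, with curves fitted and assigned curve classes.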
TDP1 cell noCPT = qHTS for Inhibitors of human tyrosyl-DNA phosphodiesterase 1 (TDP1): qHTS in cells in absence of CPT. DT40 Tdp1-/- hTDP1 cells, no CPT, ATP luminescence, 48 h. Potency, µM (doses to about 46.2 µM), for inactives: at the top dose activity change, negative = growth inhibition, most hits filed as inhibitors. 420,000 tested, 15% active. AID 686978, 2013; also: potency is read from the fitted curve at half-maximal effect; nearly all actives have a fitted effect of over 55% in size
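No-CPT arm: Tdp1-/-;hTDP1 DT40 cells (400/well) plus compounds, incubated ≥48 hr at 37 °C. Readout CellTiter-Glo luminescence.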
TDP1 cell CPT = growth inhibition of DT40 Tdp1-/-;hTDP1 cells with camptothecin (screen for TDP1 inhibitors). chicken DT40 Tdp1-/-;hTDP1 cells + 20 nM CPT, ATP luminescence, 48 h. Potency, µM (doses to about 46.2 µM), for the others: at the top dose activity change, negative = growth inhibition, actives largely listed as inhibitors. 420,000 tested, 12% active. AID 686979; also: potency is read from the fitted curve at half-maximal effect; nearly all actives have a fitted effect of over 55% in size
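Chicken DT40 Tdp1-/- cells stably complemented with human TDP1 were seeded at 400 cells/well in medium containing 20 nM camptothecin, exposed to pin-transferred compounds, and grown at 37 °C for at least 48 hr. Viability was read as ATP luminescence.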
IL1B secr inh = inflammasome signaling inhibition, IL-1 beta readout; THP-1 LPS/ATP IL-1B secretion, AlphaLISA, 16 h; active compounds read low; activity change, % at 57.5 µM; 360,000 tested, 4.7% active; in the data active = activity change below about -50%; inconclusive = mostly about -30% to -49%
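Secreted IL-1B measured by AlphaLISA bead assay after 16 h compound exposure of THP-1 cells; compounds (final up to 57.5 uM) added 1 h before LPS (250 ng/mL) and ATP (1.25 mM) stimulation; lower signal means less secretion.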
HT1080NT lethal = kills 2HG-producing HT-1080-NT fibrosarcoma cells | HT-1080-NT fibrosarcoma viability, CellTiter-Glo ATP luminescence, 48 h | AID 686970 | 360,000 tested, 1.6% active | Potency, µM (highest dose often 46.1 µM), for the others: top-dose activity, negative = less viability, hits mostly cytotoxic;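 also: NT is the 2HG producing partner of a matched IDH1 knockdown line; potency is read from the fitted curve at half-maximal effect; 0% = DMSO-treated cells and -100% = media-only wells without cells; nearly all actives have a fitted effect of over 55% in size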
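HT-1080-NT fibrosarcoma cells (2HG-overproducing), 750 cells/well in RPMI with 5% FBS, dosed after 2 h and incubated 48 h at 37C. CellTiter-Glo luminescence normalized to DMSO and no-cell wells; concentration-response curves fitted and classed.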
* = called active by the depositor; ? = inconclusive; / = no result shown; ! = not active in a repeat; [ ] = remark or other dose. An excerpt weighted towards active compounds, which were near 19% of everything screened. Unless noted, calls follow the shape of the dose curve; as a rule, active = well fitted curve in the direction sought with a large enough effect; inconclusive = small, poorly fitted or top-dose-only effect, or another doubt; inactive = no such curve, though single readings can be large; an effect the other way counts as inactive or inconclusive. Unless noted, % is scaled to controls: 0 for no effect and ±100 for the full control effect.

SMILES | ELG1 repair inh | HT1080 IDH1KD tx | TDP1 cell noCPT | TDP1 cell CPT | IL1B secr inh | HT1080NT lethal
CC(COc1ccccc1)N1CCC(CO)(CCc2ccccc2)CC1 (stereo unspecified) | -7% | ? | ? | ? | -67* | 16µM*
COc1ccccc1NC(=O)C1=C(C)Nc2c(C(=O)Nc3ccc(F)cc3)cnn2C1c1cccc([N+](=O)[O-])c1 (stereo unspecified) | / | / | 23µM* | ? | / | /
COc1ccccc1C1CN(Cc2ccc(Sc3nncn3C)o2)Cc2ccccc2O1 (stereo unspecified) | / | / | 16µM* | -10%[9.04 µM] | / | /
CCOC(=O)C1=C[C@@H](CC)N(S(=O)(=O)c2ccc(C)cc2)[C@H]1c1cccs1 | / | ? | 16µM* | 15µM* | -6 | ?
CC(=O)c1ccccc1NC(=O)COC(=O)CSCC(=O)Nc1cc(C)on1 | 8% | -4% | -1% | 3% | 18 | 2%
CC(=O)c1ccc(NC(=O)c2nc(-c3ccccc3)n(-c3ccc(C)cc3)n2)cc1 | / | / | 18µM* | ? | / | /
O=S(=O)(c1ccc(Oc2ccc(Br)cc2)cc1)N1CCOCC1 | -16% | -7%[9.24 µM] | 23µM* | 16µM* | -14 | -18%
O=C(CCc1ccccc1)NC(NC(=S)Nc1ccc(Cl)cc1)C(Cl)(Cl)Cl (stereo unspecified) | 0% | ? | 4.6µM* | 8.2µM* | -4 | ?
COCCCNC(=O)/C(C#N)=C/c1c(N2CCN(c3ccccc3)CC2)nc2c(C)cccn2c1=O | 21µM* | -10% | 16µM* | ? | -7 | -3%
Cc1noc(C)c1NC(=O)N(C)C[C@@H]1Oc2ccc(NC(=O)Cc3cn(C)c4ccccc34)cc2CC(=O)N([C@H](C)CO)C[C@@H]1C | 20% | -1% | ? | -9% | 2 | 10%
COc1ccc(Oc2nc3c(c(=O)n(C)c(=O)n3C)n2Cc2ccc(Cl)cc2Cl)cc1 | / | / | 21µM* | ? | / | /
CCC/C=C/c1ccc(CN2C(C(C)C)C(=O)N(Cc3cn(CC4CCCCC4)nn3)CCS2(=O)=O)cc1 (stereo unspecified) | / | ? | 12µM* | 16µM* | -12 | ?
O=C1c2ccccc2CCc2ccccc21 | / | 22% | -1% | -1% | -9 | 14%
CN(C)S(=O)(=O)c1cc(NC(=O)CN2CCN(c3ccccc3F)CC2)ccc1Cl | -18% | -4% | 21µM* | ? | 0 | 3%
CC1C(=O)N(Cc2ccccc2F)c2ccccc2N1C(=O)c1c(F)cccc1F (stereo unspecified) | ? | -13% | 18µM* | 18µM* | ? | -1%
Cc1ccc2[nH]c(=O)c3cc(C(=O)N4CCN(C(=O)c5ccco5)CC4)sc3c2c1 | 16µM* | 0% | -15% | ? | -5 | 16%
COc1cccc(-c2nc(CN3CCN(C(=O)c4ccco4)CC3)c(C)o2)c1OC | / | 1% | ? | ? | 19 | 7%
COCCNC(=O)c1ccc2nc(CCc3ccccc3)oc2c1 | / | / | 4% | 11% | / | /
COCC(=O)N1CCC2(CC1)CCN(C(c1ccccc1)c1ccccc1)CC2 | / | / | -14% | -2% | / | /
COc1ccc(C)cc1NC(=O)c1ccc2c(SCC(=O)O)c3c(nc2c1)CCCC3 | 13% | 2% | -15% | -13% | -17 | 0%
Cn1c(-c2ccc(Cl)nc2)nc2cc(Cl)ccc21 | 13% | -9% | -19% | 8% | -6 | -12%
O=C(Cn1cnc([N+](=O)[O-])n1)N/N=C/c1cc(Cl)ccc1O | ? | ? | 7.3µM* | 4.6µM* | 169 | ?
COCCNc1nc(-c2cccc(OC)c2)nc2ccccc12 | / | / | 6.5µM* | 18µM* | / | /
CCC(C)Sc1ccc([C@H]2N[C@@](CC(C)C)(C(=O)OC)[C@H]3C(=O)N(CC)C(=O)[C@@H]23)cc1 (stereo partly specified) | ? | 7% | ? | ? | 0 | 8%
COc1ccccc1NS(=O)(=O)c1cccc(C(=O)NCC(c2ccc(F)cc2)N2CCOCC2)c1 (stereo unspecified) | -18% | 5% | ? | ? | -5 | 3%
SMILES | ELG1 repair inh | HT1080 IDH1KD tx | TDP1 cell noCPT | TDP1 cell CPT | IL1B secr inh | HT1080NT lethal
Cc1cccc(N2CCN(Cc3cnc(Cl)s3)CC2C)c1 (stereo unspecified) | ? | -7% | -22% | 4% | 36 | -15%
CCC(=O)OC1=CN(Cc2ccccc2)S(=O)(=O)c2ccccc21 | / | / | 4% | 8% | / | /
O=C(N/N=C/c1cccs1)c1cccc(NC(=O)c2ccc(Cl)cc2)c1 | -29% | / | / | / | / | /
Cn1nc(-c2ccc(OCC(N)=O)cc2)c2ccccc2c1=O | ? | 2% | 2% | -2% | 10 | 10%
CC1(C)C[C@@H](O)CC2(C1)C[C@]1(C)CC(O)[C@H]2C(C)(C)C1 (stereo partly specified) | / | 6% | -13% | ? | -20 | 5%
CCCCCOC(=O)Cn1c(=O)oc2ccccc21 | 3% | 4% | -12% | -2% | 4 | 10%
COC(=O)C1CCN(Cc2ccc3c(c2)CN(C(=O)c2ccc4nc(C)c(C)nc4c2)CCO3)CC1 | / | / | -16% | 2%[9.04 µM] | / | /
Cc1cccc(-c2c3c(=O)n(C)c(=O)n(C)c3cn2C(C)C)c1 | -7% | -24% | 21µM* | 16µM* | -2 | -19%
N#C/C(=C\c1ccccc1)C(=O)NC1CC1 | 4% | 0% | 5% | -16% | 41 | 0%
CCN(CC)CC#CCC(O)(c1ccccc1)c1ccccc1 | 2% | -17% | ? | -22% | ? | -12%
COc1ccc2nc(N3C(=O)C(O)=C(C(=O)c4ccco4)C3c3ccccc3OC)sc2c1 (stereo unspecified) | -3% | -1% | ? | ? | 13 | 4%
Cc1nc(C(=O)NCCC(C)C)sc1C1(C)CC(c2ccccc2)=NO1 (stereo unspecified) | 13µM* | 10% | -28% | -23% | -9 | 17%
Fc1ccc(Nc2ccnc(-c3ccc4c(c3)OCO4)n2)cc1 | / | / | -19% | ? | / | /
CCCCC(=O)Nc1nnc(S(=O)(=O)N(C)Cc2ccc(Cl)cc2)s1 | / | / | -22% | -18% | / | /
Cc1c(Nc2ncccc2C(=O)O)cccc1C(F)(F)F | 17% | 12% | 4µM*! | ? | 22 | -1%

Compound activity (PubChem BioAssay)
